According to the supplement of paper PMC9694430:

Key:
Experiment in all cases: thermal shift delta Tm vs DMSO control; higher = stronger stabilization (binding)
Details in all cases: 12.5 µM; protein concentration 2 µM
LOC_OS04G57630-cb004 = system: LOC_OS04G57630-cb004
Summary of the method: (§1)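 Compounds dissolved in DMSO were added to purified rice kinase domain constructs, which had been expressed in E. coli, for differential scanning fluorimetry. Each well held 19.5 μl of 2 μM kinase in 100 mM potassium phosphate pH 7.5, 150 mM NaCl, 10% glycerol and 5 × SYPRO Orange. Fluorescence was followed from 25°C to 95°C at a rate of 0.05°C/s. Shifts in Boltzmann-fitted melting temperature are triplicate means relative to DMSO-only protein.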

LOC_OS05G07850-cb002 = system: LOC_OS05G07850-cb002
Summary of the method: as §1

LOC_OS05G16824-cb004 = system: LOC_OS05G16824-cb004
Summary of the method: as §1

LOC_OS05G28520-cb001 = system: LOC_OS05G28520-cb001
Summary of the method: as §1

LOC_OS05G30820-cb001 = system: LOC_OS05G30820-cb001
Summary of the method: as §1

LOC_OS05G43570-cb004 = system: LOC_OS05G43570-cb004
Summary of the method: as §1

LOC_OS06G16330-cb003 = system: LOC_OS06G16330-cb003
Sequence of LOC_OS06G16330-cb003 (as listed by the source): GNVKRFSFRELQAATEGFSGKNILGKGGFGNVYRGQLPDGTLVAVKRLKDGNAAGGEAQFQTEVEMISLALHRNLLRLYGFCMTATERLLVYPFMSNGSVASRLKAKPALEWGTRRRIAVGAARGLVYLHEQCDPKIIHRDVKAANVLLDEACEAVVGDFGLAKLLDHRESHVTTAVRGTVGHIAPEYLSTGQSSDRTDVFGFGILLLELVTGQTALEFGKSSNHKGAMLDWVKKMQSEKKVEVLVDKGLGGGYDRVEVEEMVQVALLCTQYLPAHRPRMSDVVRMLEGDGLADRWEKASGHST
Summary of the method: as §1

LOC_OS06G22820-cb001 = system: T1, LOC_OS06G22820-cb001
T1 sequence (whole entry): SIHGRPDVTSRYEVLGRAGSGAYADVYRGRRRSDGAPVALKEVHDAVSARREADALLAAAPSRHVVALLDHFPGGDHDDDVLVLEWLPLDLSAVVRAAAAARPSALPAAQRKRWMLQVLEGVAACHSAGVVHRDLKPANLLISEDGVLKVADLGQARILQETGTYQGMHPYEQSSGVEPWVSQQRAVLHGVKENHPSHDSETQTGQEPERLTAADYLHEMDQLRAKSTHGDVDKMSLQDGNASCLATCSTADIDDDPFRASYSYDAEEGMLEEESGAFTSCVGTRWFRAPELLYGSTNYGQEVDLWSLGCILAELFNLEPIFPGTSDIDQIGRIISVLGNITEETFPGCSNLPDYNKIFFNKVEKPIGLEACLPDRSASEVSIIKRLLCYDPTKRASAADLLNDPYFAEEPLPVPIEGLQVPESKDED
Summary of the method: as §1

LOC_OS07G06570-cb004 = system: LOC_OS07G06570-cb004
Summary of the method: as §1

LOC_OS07G07230-cb001 = system: LOC_OS07G07230-cb001
Summary of the method: as §1

## Cc1c(NC(=O)c2ccc(C(C)(C)C)cc2)cccc1-c1cn(C)c(=O)c(Nc2ccc(C(=O)N3CCOCC3)cc2)n1
LOC_OS04G57630-cb004
  thermal shift delta Tm: 0.37 °C
LOC_OS05G07850-cb002
  thermal shift delta Tm: 0.29 °C
LOC_OS05G16824-cb004
  thermal shift delta Tm: 0.48 °C
LOC_OS05G28520-cb001
  thermal shift delta Tm: 0.5 °C
LOC_OS05G30820-cb001
  thermal shift delta Tm: 0.18 °C
LOC_OS05G43570-cb004
  thermal shift delta Tm: 0.64 °C
LOC_OS06G16330-cb003
  thermal shift delta Tm: 0.07 °C
LOC_OS06G22820-cb001
  thermal shift delta Tm: 0.84 °C
LOC_OS07G06570-cb004
  thermal shift delta Tm: 1.05 °C
LOC_OS07G07230-cb001
  thermal shift delta Tm: -0.21 °C

## NC(=O)Nc1cc(-c2cccc(F)c2)sc1C(=O)N[C@H]1CCCNC1
LOC_OS04G57630-cb004
  thermal shift delta Tm: 3.39 °C
LOC_OS05G07850-cb002
  thermal shift delta Tm: 11.9 °C
LOC_OS05G16824-cb004
  thermal shift delta Tm: 10.8 °C
LOC_OS05G28520-cb001
  thermal shift delta Tm: 0.35 °C
LOC_OS05G30820-cb001
  thermal shift delta Tm: 1.33 °C
LOC_OS05G43570-cb004
  thermal shift delta Tm: 1.05 °C
LOC_OS06G16330-cb003
  thermal shift delta Tm: 9.93 °C
LOC_OS06G22820-cb001
  thermal shift delta Tm: 0.87 °C
LOC_OS07G06570-cb004
  thermal shift delta Tm: 1.07 °C
LOC_OS07G07230-cb001
  thermal shift delta Tm: -0.31 °C

## O=C1Cc2c([nH]c3ccc(Br)cc23)-c2ccccc2N1 [Kenpaullone]
LOC_OS04G57630-cb004
  thermal shift delta Tm: 2.67 °C
LOC_OS05G07850-cb002
  thermal shift delta Tm: 7.41 °C
LOC_OS05G16824-cb004
  thermal shift delta Tm: 3.07 °C
LOC_OS05G28520-cb001
  thermal shift delta Tm: 1 °C
LOC_OS05G30820-cb001
  thermal shift delta Tm: 2.18 °C
LOC_OS05G43570-cb004
  thermal shift delta Tm: 1.21 °C
LOC_OS06G16330-cb003
  thermal shift delta Tm: 2.59 °C
LOC_OS06G22820-cb001
  thermal shift delta Tm: 0.96 °C
LOC_OS07G06570-cb004
  thermal shift delta Tm: -0.23 °C
LOC_OS07G07230-cb001
  thermal shift delta Tm: 0.05 °C

## N#Cc1c(NC(=O)c2cccc3ccccc23)sc2c1CCCC2 [JNK Inhibitor IX]
LOC_OS04G57630-cb004
  thermal shift delta Tm: 0.22 °C
LOC_OS05G07850-cb002
  thermal shift delta Tm: 0.04 °C
LOC_OS05G16824-cb004
  thermal shift delta Tm: -1.1 °C
LOC_OS05G28520-cb001
  thermal shift delta Tm: 0.77 °C
LOC_OS05G30820-cb001
  thermal shift delta Tm: 0.43 °C
LOC_OS05G43570-cb004
  thermal shift delta Tm: 0.27 °C
LOC_OS06G16330-cb003
  thermal shift delta Tm: -0.09 °C
LOC_OS06G22820-cb001
  thermal shift delta Tm: 0.6 °C
LOC_OS07G06570-cb004
  thermal shift delta Tm: 0.83 °C
LOC_OS07G07230-cb001
  thermal shift delta Tm: 0.4 °C

## COc1cc(F)c(F)c(Nc2ccc(I)cc2F)c1NS(=O)(=O)C1(C[C@H](O)CO)CC1 [Refametinib (RDEA119, Bay 86-9766)]
LOC_OS04G57630-cb004
  thermal shift delta Tm: 0.29 °C
LOC_OS05G07850-cb002
  thermal shift delta Tm: 0.16 °C
LOC_OS05G16824-cb004
  thermal shift delta Tm: -0.08 °C
LOC_OS05G28520-cb001
  thermal shift delta Tm: 1.02 °C
LOC_OS05G30820-cb001
  thermal shift delta Tm: 0.34 °C
LOC_OS05G43570-cb004
  thermal shift delta Tm: 0.4 °C
LOC_OS06G16330-cb003
  thermal shift delta Tm: 0.11 °C
LOC_OS06G22820-cb001
  thermal shift delta Tm: 1.27 °C
LOC_OS07G06570-cb004
  thermal shift delta Tm: 0.72 °C
LOC_OS07G07230-cb001
  thermal shift delta Tm: 0.01 °C

## N#Cc1cnc(Nc2cc(NC[C@H]3CNCCO3)c(C(F)(F)F)cn2)cn1
LOC_OS04G57630-cb004
  thermal shift delta Tm: 0.23 °C
LOC_OS05G07850-cb002
  thermal shift delta Tm: 4.22 °C
LOC_OS05G16824-cb004
  thermal shift delta Tm: 4.42 °C
LOC_OS05G28520-cb001
  thermal shift delta Tm: 0.04 °C
LOC_OS05G30820-cb001
  thermal shift delta Tm: 0.75 °C
LOC_OS05G43570-cb004
  thermal shift delta Tm: 0.11 °C
LOC_OS06G16330-cb003
  thermal shift delta Tm: 2.23 °C
LOC_OS06G22820-cb001
  thermal shift delta Tm: 0.3 °C
LOC_OS07G06570-cb004
  thermal shift delta Tm: 1.08 °C
LOC_OS07G07230-cb001
  thermal shift delta Tm: 0.52 °C

## CCOC(=O)c1cnc2ccc(-c3cncc(NS(=O)(=O)c4ccccc4)c3)cn12
LOC_OS04G57630-cb004
  thermal shift delta Tm: 0.28 °C
LOC_OS05G07850-cb002
  thermal shift delta Tm: 3.75 °C
LOC_OS05G16824-cb004
  thermal shift delta Tm: 1.63 °C
LOC_OS05G28520-cb001
  thermal shift delta Tm: 0.65 °C
LOC_OS05G30820-cb001
  thermal shift delta Tm: 0.47 °C
LOC_OS05G43570-cb004
  thermal shift delta Tm: 0.51 °C
LOC_OS06G16330-cb003
  thermal shift delta Tm: 2.32 °C
LOC_OS06G22820-cb001
  thermal shift delta Tm: 0.38 °C
LOC_OS07G06570-cb004
  thermal shift delta Tm: 0.45 °C
LOC_OS07G07230-cb001
  thermal shift delta Tm: 0.1 °C

## CS(=O)(=O)c1cccc(CNc2nc(Nc3ccc4c(c3)CCC(=O)N4)ncc2C(F)(F)F)c1
LOC_OS04G57630-cb004
  thermal shift delta Tm: 1.7 °C
LOC_OS05G07850-cb002
  thermal shift delta Tm: 8.91 °C
LOC_OS05G16824-cb004
  thermal shift delta Tm: 11.1 °C
LOC_OS05G28520-cb001
  thermal shift delta Tm: 1.18 °C
LOC_OS05G30820-cb001
  thermal shift delta Tm: 2.8 °C
LOC_OS05G43570-cb004
  thermal shift delta Tm: 0.96 °C
LOC_OS06G16330-cb003
  thermal shift delta Tm: 6.92 °C
LOC_OS06G22820-cb001
  thermal shift delta Tm: 0.35 °C
LOC_OS07G06570-cb004
  thermal shift delta Tm: 0.43 °C
LOC_OS07G07230-cb001
  thermal shift delta Tm: -0.39 °C

## C#Cc1cccc(Nc2ncnc3cc(OC)c(OCCCCCCC(=O)NO)cc23)c1
LOC_OS04G57630-cb004
  thermal shift delta Tm: 0.04 °C
LOC_OS05G07850-cb002
  thermal shift delta Tm: 7.33 °C
LOC_OS05G16824-cb004
  thermal shift delta Tm: -6.18 °C
LOC_OS05G28520-cb001
  thermal shift delta Tm: 0.35 °C
LOC_OS05G30820-cb001
  thermal shift delta Tm: 0.58 °C
LOC_OS05G43570-cb004
  thermal shift delta Tm: 0.66 °C
LOC_OS06G16330-cb003
  thermal shift delta Tm: 1.72 °C
LOC_OS06G22820-cb001
  thermal shift delta Tm: 0.49 °C
LOC_OS07G06570-cb004
  thermal shift delta Tm: 0.91 °C
LOC_OS07G07230-cb001
  thermal shift delta Tm: -0.06 °C

## CCN(CC)CCCC(C)Nc1ccnc2cc(Cl)ccc12 (stereo not given) [Chloroquine Phosphate]
LOC_OS04G57630-cb004
  thermal shift delta Tm: 0.53 °C
LOC_OS05G07850-cb002
  thermal shift delta Tm: 0.78 °C
LOC_OS05G16824-cb004
  thermal shift delta Tm: -0.51 °C
LOC_OS05G28520-cb001
  thermal shift delta Tm: 0.02 °C
LOC_OS05G30820-cb001
  thermal shift delta Tm: 0.51 °C
LOC_OS05G43570-cb004
  thermal shift delta Tm: 0.55 °C
LOC_OS06G16330-cb003
  thermal shift delta Tm: -3.04 °C
LOC_OS06G22820-cb001
  thermal shift delta Tm: 0.22 °C
LOC_OS07G06570-cb004
  thermal shift delta Tm: 0.72 °C
LOC_OS07G07230-cb001
  thermal shift delta Tm: 0.52 °C
